Screening data (PubChem)
Hits are enriched below; roughly 0.45% of the tested compounds scored in any of these assays.
TcdB inh: TcdB glycohydrolase inhibitors, primary screen, biochemical, single point, plate reader; Toxin B (Clostridioides difficile), P18177; TcdB glycohydrolase enzymatic assay; inhibition, % at 9.99 µM; 0.24% of 350,000 active; AID 652162, 2013; in the data active means inhibition above about 10%
Target sequence (P18177 whole entry, looked up): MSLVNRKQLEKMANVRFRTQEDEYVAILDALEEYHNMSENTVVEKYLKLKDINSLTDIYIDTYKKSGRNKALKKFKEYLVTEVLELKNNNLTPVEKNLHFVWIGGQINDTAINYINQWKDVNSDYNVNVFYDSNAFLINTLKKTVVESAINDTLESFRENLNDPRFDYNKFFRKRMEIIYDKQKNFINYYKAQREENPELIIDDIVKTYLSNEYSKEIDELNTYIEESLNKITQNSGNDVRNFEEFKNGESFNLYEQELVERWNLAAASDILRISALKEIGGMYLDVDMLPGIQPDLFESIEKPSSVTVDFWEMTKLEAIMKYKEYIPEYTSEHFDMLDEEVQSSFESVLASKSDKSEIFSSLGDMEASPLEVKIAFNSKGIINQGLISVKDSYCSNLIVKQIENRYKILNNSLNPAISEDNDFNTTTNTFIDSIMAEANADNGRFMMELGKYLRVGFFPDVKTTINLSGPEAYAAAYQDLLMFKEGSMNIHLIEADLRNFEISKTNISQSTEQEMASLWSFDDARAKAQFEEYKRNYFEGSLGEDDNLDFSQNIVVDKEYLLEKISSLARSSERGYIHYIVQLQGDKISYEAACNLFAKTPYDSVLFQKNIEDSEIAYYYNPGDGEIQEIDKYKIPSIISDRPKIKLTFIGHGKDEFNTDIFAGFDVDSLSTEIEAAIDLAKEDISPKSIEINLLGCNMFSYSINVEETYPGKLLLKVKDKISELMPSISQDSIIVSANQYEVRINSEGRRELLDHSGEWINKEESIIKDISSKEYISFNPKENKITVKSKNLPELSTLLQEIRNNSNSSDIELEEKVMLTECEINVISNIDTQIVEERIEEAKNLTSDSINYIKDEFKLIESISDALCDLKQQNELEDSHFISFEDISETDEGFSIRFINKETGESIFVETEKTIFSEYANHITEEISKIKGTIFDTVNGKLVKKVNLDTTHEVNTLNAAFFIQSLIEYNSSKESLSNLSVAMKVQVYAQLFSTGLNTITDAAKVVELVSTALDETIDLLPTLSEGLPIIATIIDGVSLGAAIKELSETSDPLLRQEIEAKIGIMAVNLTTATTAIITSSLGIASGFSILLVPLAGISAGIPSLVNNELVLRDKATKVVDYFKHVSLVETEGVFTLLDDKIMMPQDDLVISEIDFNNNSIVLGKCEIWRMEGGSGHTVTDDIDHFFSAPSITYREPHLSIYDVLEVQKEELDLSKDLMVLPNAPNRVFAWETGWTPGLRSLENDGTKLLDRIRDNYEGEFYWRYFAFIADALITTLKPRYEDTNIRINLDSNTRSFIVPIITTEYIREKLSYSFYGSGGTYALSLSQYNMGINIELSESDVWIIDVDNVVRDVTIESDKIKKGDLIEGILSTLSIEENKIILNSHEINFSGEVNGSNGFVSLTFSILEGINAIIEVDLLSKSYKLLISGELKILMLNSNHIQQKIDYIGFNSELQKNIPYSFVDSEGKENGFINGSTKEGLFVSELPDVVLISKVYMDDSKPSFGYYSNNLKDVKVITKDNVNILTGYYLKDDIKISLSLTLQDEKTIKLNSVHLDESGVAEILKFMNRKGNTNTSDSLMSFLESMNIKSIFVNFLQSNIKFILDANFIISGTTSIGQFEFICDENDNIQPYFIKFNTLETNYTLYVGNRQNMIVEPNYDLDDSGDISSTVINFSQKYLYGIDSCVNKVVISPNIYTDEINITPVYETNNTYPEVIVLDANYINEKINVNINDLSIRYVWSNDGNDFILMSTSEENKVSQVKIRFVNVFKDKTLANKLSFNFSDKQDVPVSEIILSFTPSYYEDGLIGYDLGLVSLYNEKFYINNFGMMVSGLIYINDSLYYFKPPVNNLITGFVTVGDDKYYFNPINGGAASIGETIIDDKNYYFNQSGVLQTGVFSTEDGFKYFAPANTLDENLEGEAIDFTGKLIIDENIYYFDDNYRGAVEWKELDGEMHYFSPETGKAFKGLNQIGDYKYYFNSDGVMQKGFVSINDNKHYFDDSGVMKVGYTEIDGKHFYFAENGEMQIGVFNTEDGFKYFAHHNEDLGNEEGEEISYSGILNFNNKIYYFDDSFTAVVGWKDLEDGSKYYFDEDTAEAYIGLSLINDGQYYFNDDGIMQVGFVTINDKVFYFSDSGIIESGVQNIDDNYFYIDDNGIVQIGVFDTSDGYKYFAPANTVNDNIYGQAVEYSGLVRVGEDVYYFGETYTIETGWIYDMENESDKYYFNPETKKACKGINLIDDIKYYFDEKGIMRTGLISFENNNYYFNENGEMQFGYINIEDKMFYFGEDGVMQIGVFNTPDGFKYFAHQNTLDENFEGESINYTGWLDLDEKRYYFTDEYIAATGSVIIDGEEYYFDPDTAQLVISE
Yp Topo-I inh: Yersinia pestis topoisomerase I inhibitors, primary screen, biochemical, cleavage product accumulation, plate reader, single point; 0.064% of 360,000 active; activity, % at 10 µM; Y. pestis Topo-I cleavage product accumulation; DNA topoisomerase I (Yersinia pestis CO92); in the data active means activity above about 50%, passing the limit was not always enough
FadD28 binding: inhibitors of FadD28 bisubstrate probe binding, primary screen, biochemical, fluorescence polarization, single point; AID 588549, 2011; inhibition, % at 12.5 µM; Mycobacterium tuberculosis FadD28 fatty-acid-AMP ligase; 0.22% of 360,000 active; in the data active means inhibition above about 8.5%, passing the limit was not always enough
BioA inh: M. tuberculosis BioA enzyme inhibitors, primary screen, biochemical, plate reader, single point, HTS; 7,8-diaminopelargonic acid synthase BioA (Mycobacterium tuberculosis); inhibition, % at 9.99 µM; 0.096% of 360,000 active; purified M. tuberculosis BioA enzyme; in the data active means inhibition above about 40%
Starred values were filed as active, the others as inactive; · = no result given.

SMILES | TcdB inh | Yp Topo-I inh | FadD28 binding | BioA inh
C[C@H]1CN([C@@H](C)CO)C(=O)Cc2cc(NC(=O)Nc3ccccc3)ccc2O[C@@H]1CN(C)C(=O)Nc1ccc2c(c1)OCO2 | -6.5 | · | · | ·
COCC(=O)N1[C@@H](CO)[C@H](c2ccc(-c3ccccc3)cc2)C12CN(C(C)=O)C2 | 0.3 | · | · | ·
CN(C)c1ccc2cc(S(=O)(=O)O)cc(O)c2c1 | -9.6 | -17.3 | 19.3* | -4.6
O=C(O)c1cc(N/N=C/C(Cl)=C/c2ccccc2)ccc1Cl | -0.3 | 11.5 | 18.9* | 1.9
O=C(O)CCC(=O)Nc1ccc(C(=O)OCC(=O)c2ccc(Cl)cc2)cc1 | 1.5 | 1.2 | 15.0* | -1.4
Cc1cnc([N+](=O)[O-])n1CCOC(=O)NC(=O)c1ccc(F)cc1 | 32.3* | 6.9 | -3.1 | ·
O=C(COc1ccccc1)Nc1ccc(S(=O)(=O)Nc2ncccn2)cc1 | 16.6* | -9.7 | -3.6 | ·
Cc1ccc(C(=O)OCC(=O)c2cc(C)n(CC3CCCO3)c2C)cc1 (configuration not stated) | 16.2* | 27.2 | -4.0 | ·
O=C1Nc2ccccc2C1=Nc1ccccc1-c1ccccc1 | 10.0* | 6.5 | -3.8 | ·
O=C(CNS(=O)(=O)c1ccccc1)N/N=C/c1ccc(O)cc1 | 13.8* | -7.3 | -3.8 | ·
C[C@H]1CCCCO[C@H](CN(C)C(=O)CCCN(C)C)[C@@H](C)CN([C@@H](C)CO)C(=O)c2cc(NC(=O)C3CCCCC3)ccc2O1 | 0.5 | · | · | 1.9
O=C(c1ccccc1)N(Cc1ccc(F)cc1)Cc1nc2ccccc2c(=O)[nH]1 | · | 4.5 | -2.3 | 1.4
C[C@H](CO)N1C[C@H](C)[C@H](CN(C)C(=O)Nc2cccc3ccccc23)Oc2ccc(NC(=O)C3CCCCC3)cc2CC1=O | -1.7 | · | · | -0.3
O=C(NCCc1ccc(Cl)cc1)C1CCN(S(=O)(=O)c2ccc(Br)s2)CC1 | 15.7* | -4.8 | -6.6 | ·
O=C(C[C@H]1C[C@H]2c3cc(NC(=O)C4CCC4)ccc3O[C@H]2[C@H](CO)O1)NCc1cccnc1 | -3.2 | · | · | -3.6
O=S(=O)(c1ccccc1)N1CCN=C1SCc1ccccc1 | 10.3* | -2.9 | -1.8 | ·
O=C(O)CCCN1C(=O)/C(=C\c2ccco2)SC1=S | -1.6 | -5.5 | 5.4 | ·
O=C(Cc1ccccc1)NNc1ccc2ccccc2c1 | 0.8 | 3.4 | -0.5 | ·
CCCN(C)C[C@@H]1OCc2cn(nn2)CCCC(=O)N([C@@H](C)CO)C[C@@H]1C | -0.1 | · | · | -2.1
CCCCn1c(C)cc(C)c(S(=O)(=O)c2ccccc2C)c1=O | · | 58.8* | -2.1 | 0.4
C/C=C/c1ccc([C@@H]2[C@H](CO)N(C(C)=O)C23CN(C(=O)c2ccncc2)C3)cc1 | -0.1 | · | · | ·
COc1cccc2c1C(=O)c1c(O)c3c(c(O)c1C2=O)C[C@@](O)(C(=O)CO)C[C@@H]3OC1CC(N)C(O)C(C)O1 (some centres not stated) | -15.2 | -41.3 | 52.8* | ·
COc1cccc(-c2ccc(C3[C@H]4CNC[C@@H]3N4Cc3cncnc3)cc2)c1 (some centres not stated) | -0.6 | · | · | ·
O=C(C[C@H]1C=C[C@H](NC(=O)c2cccc(F)c2)[C@H](CO)O1)NCc1ccccc1 | 0.4 | · | · | 3.6
COc1cccc(/C=N/NC(=O)CSc2cccc3cccnc23)c1 | 2.8 | 0.0 | 0.2 | 2.5
SMILES | TcdB inh | Yp Topo-I inh | FadD28 binding | BioA inh
C[C@@H]1CCCCO[C@@H](CN(C)Cc2ccc3c(c2)OCO3)[C@@H](C)CN([C@@H](C)CO)C(=O)c2cc(NC(=O)c3ccccc3)ccc2O1 | -0.2 | · | · | -0.1
Cc1cc2c(C(C)C)c(O)c(O)c(C=O)c2c(O)c1-c1c(C)cc2c(C(C)C)c(O)c(O)c(C=O)c2c1O | -0.7 | -27.6 | 51.0* | 3.7
Cc1ccc(S(=O)(=O)N(C)C[C@@H]2Oc3ncc(C#Cc4ccc(C(F)(F)F)cc4)cc3C(=O)N([C@H](C)CO)C[C@@H]2C)cc1 | 2.0 | · | · | -5.9
COc1ccc(CN2CCC(C(=O)Nc3ccc(Oc4cccnc4)cc3)CC2)cc1 | 6.4 | -2.5 | 15.7* | -0.4
COc1cccc2c1C(=O)c1c(O)c3c(c(O)c1C2=O)CC(O)(C(C)=NO)CC3OC1CC(N)C(O)C(C)O1 (configuration not stated) | -24.0 | -43.8 | 63.3* | ·
O=C1CN(S(=O)(=O)Cc2ccccc2)C[C@@H]2[C@H](c3ccc(C#Cc4ccc(F)cc4)cc3)[C@@H](CO)N12 | 0.7 | · | · | ·
CCC(=O)Nc1ccc2c(c1)C(=O)N(C)C[C@H](OC)[C@H](C)CN(C(=O)C1CC1)[C@H](C)CO2 | -0.4 | · | · | 0.2
COc1cccc(NC(=O)CCC2CCN(C(=O)c3sccc3C)CC2)c1 | 1.4 | 15.6 | -0.5 | 4.1
CCn1c(=S)[nH]c2c(=O)n(C)c(=O)n(C)c21 | 45.6* | 8.7 | -2.0 | 0.1
Cc1cccc(NC(=O)NNC(=O)c2ccc3ccccc3c2O)c1 | 0.3 | -14.2 | 8.5* | -1.4
C[C@@H]1CN([C@H](C)CO)C(=O)c2cc(NS(=O)(=O)c3cccs3)ccc2O[C@@H]1CN(C)C(=O)NC1CCCCC1 | -2.0 | · | · | -1.0
[N-]=[N+]=NCc1ccccc1C[C@@]1(C(=O)NCC(O)CO)N=C(c2ccc(OCCCO)cc2)O[C@@H]1c1ccccc1 (some centres not stated) | 0.9 | · | · | 3.4
COc1cccc2c1C(=O)c1c(O)c3c(c(O)c1C2=O)C[C@@](O)(C(=O)CO)C[C@@H]3O[C@H]1C[C@H](N)[C@H](O)[C@H](C)O1 | -13.9 | -31.5 | 63.4* | -41.7
CC(C)c1ccc(NC(=O)C2Cc3c(-c4ccc5c(c4)OCO5)ccnc3O2)cc1 (configuration not stated) | 0.7 | 60.3* | 0.4 | -0.1
CCCNC(=O)[C@@H]1[C@@H](CO)[C@@H]2Cn3c(ccc(-c4cncnc4)c3=O)[C@@H]2N1C(=O)c1ccccc1F | 0.0 | · | · | -1.2
O=S(=O)(c1ccc(F)cc1)N1CCN(Cc2nnc(-c3ccccc3)o2)CC1 | 0.7 | 17.2 | -0.8 | -0.4
O=C(Cc1ccccc1)N1CC(=O)N2[C@@H](CO)[C@H](c3ccc(Br)cc3)[C@@H]2C1 | 0.3 | · | · | ·
C[C@H](CO)N1C[C@H](C)[C@H](CN(C)S(=O)(=O)c2cccs2)Oc2ncccc2C1=O | 0.1 | · | · | 0.5
O=C(O)CCNc1cc(N2CCN(C(=O)c3ccco3)CC2)c2noc3c2c1C(=O)c1ccccc1-3 | 1.0 | 19.9 | 22.2* | -107.7
O=C(Nc1ccc(Cl)c(Cl)c1)N[C@@H]1CC[C@H](CCn2cc(C3CCCCC3)nn2)O[C@@H]1CO | 0.0 | · | · | 1.3
COc1cc(O)ccc1C(=O)CCc1ccc(O)cc1 | 16.7* | -6.9 | -1.1 | -0.4
O=C(C[C@@H]1C=C[C@H](NC(=O)Nc2ccc(F)cc2)[C@H](CO)O1)NCc1cccc(F)c1 | 0.7 | · | · | -1.0
Cc1ccc(S(=O)(=O)Oc2ccccc2/C=N/O)cc1 | 3.8 | 4.1 | -4.0 | -1.3
COc1ccc(C(=O)NC(CC(=O)O)c2cc([N+](=O)[O-])ccc2Cl)c(SC)c1 (configuration not stated) | 33.7* | 5.9 | 2.4 | ·
O=C(O)c1cccc(-n2cccc2/C=C/[N+](=O)[O-])c1 | -0.1 | -11.6 | 13.0* | ·
CCCCCCCCN1[C@@H](CC(=O)OC)c2cc(C(F)(F)F)ccc2S1(=O)=O | 2.1 | 34.9 | -2.8 | 0.3
